Laboratory results reported in the supplement of paper PMC8728848.
The entries come from a sample that favours the strongest signals as a whole.

What was measured:
Experiment in all cases: glycan array binding signal (z-score within array); higher = stronger binding
Conditions in all cases: glycan notation: IUPAC condensed, linker removed; mutation: D21K
[1] = target: Fuc(a1-2)Gal(b1-3)GalNAc(a1-3)[Fuc(a1-2)]Gal(b1-4)GlcNAc
In short: (§1)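 Glycan array data were curated from 3228 arrays in the Consortium for Functional Glycomics database and kept only where the protein sequence was available. Glycan names were converted to IUPAC-condensed notation, and columns mapping to the same glycan were averaged. The binding signal is a within-array Z-score, averaged across arrays of the same protein sequence at different concentrations or buffers and across linkers. Negative Z-scores can be read as non-binding.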

[2] = target: Fuc(a1-2)Gal(b1-4)[Fuc(a1-3)]GlcNAc
In short: as §1

[3] = target: Fuc(a1-2)[Gal(a1-3)]Gal(b1-4)GlcNAc
In short: as §1

[4] = target: Fuc(a1-2)[Gal(a1-3)]Gal(b1-4)GlcNAc(b1-3)GalNAc
In short: as §1

[5] = target: Fuc(a1-2)[Gal(a1-3)]Gal(b1-4)GlcNAc(b1-3)[Fuc(a1-2)[Gal(a1-3)]Gal(b1-4)GlcNAc(b1-6)]GalNAc
In short: as §1

[6] = target: Fuc(a1-2)[Gal(a1-3)]Gal(b1-4)GlcNAc(b1-6)GalNAc
In short: as §1

[7] = target: Fuc(a1-2)[Gal(a1-3)]Gal(b1-4)[Fuc(a1-3)]GlcNAc
In short: as §1

[8] = target: Fuc(a1-2)[GalNAc(a1-3)]Gal(b1-4)GlcNAc(b1-2)Man(a1-3)[Fuc(a1-2)[GalNAc(a1-3)]Gal(b1-4)GlcNAc(b1-2)Man(a1-6)]Man(b1-4)GlcNAc(b1-4)GlcNAc
In short: as §1

[9] = target: Fuc(a1-2)[GalNAc(a1-3)]Gal(b1-4)GlcNAc(b1-3)[Fuc(a1-2)[GalNAc(a1-3)]Gal(b1-4)GlcNAc(b1-6)]GalNAc
In short: as §1

[10] = target: Gal(a1-3)Gal(b1-4)GlcNAc(b1-2)Man
In short: as §1

Gal(a1-4)GlcNAc = target: Gal(a1-4)GlcNAc
In short: as §1

Gal(a1-6)Glc = target: Gal(a1-6)Glc
In short: as §1

[11] = target: Gal(b1-3)GalNAc(b1-3)Gal(a1-4)Gal(b1-4)Glc
In short: as §1

[12] = target: Gal(b1-3)GalNAc(b1-4)[Neu5Ac(a2-3)]Gal(b1-4)Glc
In short: as §1

[13] = target: Gal(b1-3)GlcNAc(b1-2)Man(a1-3)[GlcNAc(b1-4)][Gal(b1-3)GlcNAc(b1-2)Man(a1-6)]Man(b1-4)GlcNAc(b1-4)GlcNAc
In short: as §1

[14] = target: Gal(b1-3)GlcNAc(b1-3)Gal(b1-4)Glc
In short: as §1

[15] = target: Gal(b1-3)GlcNAc(b1-3)Gal(b1-4)GlcNAc(b1-3)Gal(b1-4)GlcNAc(b1-2)[Gal(b1-3)GlcNAc(b1-3)Gal(b1-4)GlcNAc(b1-3)Gal(b1-4)GlcNAc(b1-6)]Man(a1-6)[Gal(b1-3)GlcNAc(b1-3)Gal(b1-4)GlcNAc(b1-3)Gal(b1-4)GlcNAc(b1-2)Man(a1-3)]Man(b1-4)GlcNAc(b1-4)[Fuc(a1-6)]GlcNAc
In short: as §1

Gal(b1-3)GlcNAc6S = target: Gal(b1-3)GlcNAc6S
In short: as §1

[16] = target: Gal(b1-3)[Fuc(a1-4)]GlcNAc(b1-2)Man(a1-3)[Gal(b1-3)[Fuc(a1-4)]GlcNAc(b1-2)Man(a1-6)]Man(b1-4)GlcNAc(b1-4)[Fuc(a1-6)]GlcNAc
In short: as §1

[17] = target: Gal(b1-3)[GlcNAc(b1-6)]GalNAc
In short: as §1

[18] = target: Gal(b1-4)GlcNAc(b1-3)Gal(b1-4)GlcNAc(b1-2)Man(a1-3)[Gal(b1-4)GlcNAc(b1-3)Gal(b1-4)GlcNAc(b1-2)Man(a1-6)]Man(b1-4)GlcNAc(b1-4)[Fuc(a1-6)]GlcNAc
In short: as §1

[19] = target: Gal(b1-4)GlcNAc(b1-3)Gal(b1-4)GlcNAc(b1-3)Gal(b1-4)GlcNAc(b1-3)Gal(b1-4)GlcNAc(b1-2)[Gal(b1-4)GlcNAc(b1-3)Gal(b1-4)GlcNAc(b1-3)Gal(b1-4)GlcNAc(b1-3)Gal(b1-4)GlcNAc(b1-6)]Man(a1-6)[Gal(b1-4)GlcNAc(b1-3)Gal(b1-4)GlcNAc(b1-3)Gal(b1-4)GlcNAc(b1-3)Gal(b1-4)GlcNAc(b1-2)Man(a1-3)]Man(b1-4)GlcNAc(b1-4)[Fuc(a1-6)]GlcNAc
In short: as §1

[20] = target: Gal(b1-4)GlcNAc(b1-3)Gal(b1-4)GlcNAc(b1-3)GalNAc
In short: as §1

[21] = target: Gal(b1-4)GlcNAc(b1-3)Gal(b1-4)GlcNAc(b1-6)[Gal(b1-3)]GalNAc
In short: as §1

[22] = target: Gal(b1-4)GlcNAc(b1-3)Gal(b1-4)[Fuc(a1-3)]GlcNAc(b1-3)Gal(b1-4)[Fuc(a1-3)]GlcNAc
In short: as §1

Gal3S6S(b1-4)GlcNAc = target: Gal3S6S(b1-4)GlcNAc
In short: as §1

Gal6S(b1-3)GlcNAc6S = target: Gal6S(b1-3)GlcNAc6S
In short: as §1

[23] = target: GalNAc(a1-3)GalNAc(b1-3)Gal(a1-4)Gal(b1-4)GlcNAc
In short: as §1

[24] = target: GalNAc(b1-3)Gal(a1-4)Gal(b1-4)GlcNAc(b1-3)Gal(b1-4)Glc
In short: as §1

GalNAc(b1-3)GlcNAc = target: GalNAc(b1-3)GlcNAc
In short: as §1

## KILRGVCKKIMRTFLRRISKKILTGKK [C7A (Sus scrofa)]
[1]
  glycan array binding signal (z-score): -0.784
[2]
  glycan array binding signal (z-score): -1.12
[3]
  glycan array binding signal (z-score): 0.504
[4]
  glycan array binding signal (z-score): -1.37
[5]
  glycan array binding signal (z-score): -0.287
[6]
  glycan array binding signal (z-score): 0.121
[7]
  glycan array binding signal (z-score): 1.3
[8]
  glycan array binding signal (z-score): -0.971
[9]
  glycan array binding signal (z-score): 0.698
[10]
  glycan array binding signal (z-score): -0.255
Gal(a1-4)GlcNAc
  glycan array binding signal (z-score): -1.02
Gal(a1-6)Glc
  glycan array binding signal (z-score): -1.76
[11]
  glycan array binding signal (z-score): 2.25
[12]
  glycan array binding signal (z-score): 0.649
[13]
  glycan array binding signal (z-score): 0.213
[14]
  glycan array binding signal (z-score): -0.894
[15]
  glycan array binding signal (z-score): 0.352
Gal(b1-3)GlcNAc6S
  glycan array binding signal (z-score): 1.73
[16]
  glycan array binding signal (z-score): -1.63
[17]
  glycan array binding signal (z-score): -0.867
[18]
  glycan array binding signal (z-score): 3.05
[19]
  glycan array binding signal (z-score): -0.172
[20]
  glycan array binding signal (z-score): 2.33
[21]
  glycan array binding signal (z-score): 2.48
[22]
  glycan array binding signal (z-score): -0.696
Gal3S6S(b1-4)GlcNAc
  glycan array binding signal (z-score): 2.5
Gal6S(b1-3)GlcNAc6S
  glycan array binding signal (z-score): 2.66
[23]
  glycan array binding signal (z-score): 0.64
[24]
  glycan array binding signal (z-score): 1.58
GalNAc(b1-3)GlcNAc
  glycan array binding signal (z-score): -0.947
